A selection: hits, their analogues and other compounds. The true share with any hit is near 1.5%.
IDE act: human IDE activators in live cells, primary screen, fluorescence polarization, HEK cells, FAbeta-B substrate. Insulin-degrading enzyme (Homo sapiens), P14735. FAbeta-B cleavage; 0% vehicle, 100% cell-free pure enzyme wells. activation, % at 5.96 µM. 340,000 tested, 0.073% active;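 active means activation above the mean of all tested compounds plus 3 SD, set per screening campaign, cut at about 17% in these data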
Target sequence (P14735 whole entry, looked up): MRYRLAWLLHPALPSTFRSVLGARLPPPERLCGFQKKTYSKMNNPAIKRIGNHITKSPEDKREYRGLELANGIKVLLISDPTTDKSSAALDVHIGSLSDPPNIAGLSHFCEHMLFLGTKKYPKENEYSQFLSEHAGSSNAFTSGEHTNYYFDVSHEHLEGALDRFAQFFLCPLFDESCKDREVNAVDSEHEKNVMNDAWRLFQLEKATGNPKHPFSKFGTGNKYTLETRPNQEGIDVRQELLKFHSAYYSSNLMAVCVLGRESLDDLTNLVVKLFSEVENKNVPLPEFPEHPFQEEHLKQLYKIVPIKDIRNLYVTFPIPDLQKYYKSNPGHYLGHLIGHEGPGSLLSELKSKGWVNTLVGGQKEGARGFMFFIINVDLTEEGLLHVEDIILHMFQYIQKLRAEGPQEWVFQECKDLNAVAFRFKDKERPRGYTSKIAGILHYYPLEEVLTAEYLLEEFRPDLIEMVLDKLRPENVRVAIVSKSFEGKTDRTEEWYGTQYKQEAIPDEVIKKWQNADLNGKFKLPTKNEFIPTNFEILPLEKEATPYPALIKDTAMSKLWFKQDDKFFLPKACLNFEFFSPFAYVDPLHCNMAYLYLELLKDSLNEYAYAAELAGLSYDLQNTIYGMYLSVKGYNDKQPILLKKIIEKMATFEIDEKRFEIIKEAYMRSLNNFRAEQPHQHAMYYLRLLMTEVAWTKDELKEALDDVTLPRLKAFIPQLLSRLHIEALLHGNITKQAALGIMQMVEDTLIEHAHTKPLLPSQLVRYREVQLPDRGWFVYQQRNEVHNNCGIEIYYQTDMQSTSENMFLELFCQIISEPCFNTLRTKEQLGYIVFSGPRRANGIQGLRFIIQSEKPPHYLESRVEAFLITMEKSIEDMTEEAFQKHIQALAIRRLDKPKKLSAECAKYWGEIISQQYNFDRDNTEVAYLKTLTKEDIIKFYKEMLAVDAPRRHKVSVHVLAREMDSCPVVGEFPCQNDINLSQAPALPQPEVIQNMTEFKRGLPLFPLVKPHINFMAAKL
RTF Ca sens inh: cardiac RTF calcium sensitivity inhibitors, primary screen, biochemical, IANBD-TnC fluorescence, EC70 calcium; Troponin I, cardiac muscle (Homo sapiens) + Troponin T, cardiac muscle (Homo sapiens) + …; IANBD-labeled cardiac RTF, Ca2+ fluorescence; inhibition, % at 7.15 µM; 340,000 tested, 0.12% active;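 active means inhibition above the mean inhibition of all tested compounds plus 3 SD, cut at about 17% in these data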;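 further: assay run at fixed EC70 calcium of 1.6 mM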
cardiac RTF act: cardiac RTF calcium sensitivity activators, primary screen, biochemical, IANBD-TnC fluorescence, EC20 calcium; Troponin I, cardiac muscle (Homo sapiens) + Troponin T, cardiac muscle (Homo sapiens) + …; IANBD-labeled TnC RTF fluorescence at EC20 calcium; 0% EC20 calcium, 100% full calcium; activation, % at 7.2 µM; 340,000 tested, 0.24% active; AID 493008, 2010;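 active means activation above the mean over all tested compounds plus 3 SD, cut at about 30% in these data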;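 further: rise in fluorescence read as greater calcium sensitivity of cardiac thin filaments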
IDE inh: human IDE inhibitors in live cells, primary screen, fluorescence polarization, HEK cells, FAbetaB substrate | Insulin-degrading enzyme (Homo sapiens), P14735 | FAbetaB cleavage | inhibition, % at 5.59 µM | 320,000 tested, 0.41% active;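 active means percent inhibition above the average of all tested compounds plus 3 SD, set per screening campaign, cut at about 16% in these data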;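 further: IDE supplied by intact live HEK cells; FP after avidin binding of uncleaved biotin substrate so inhibition keeps polarization high; 0% = DMSO wells and 100% = 60 µM reference IDE inhibitor Ii1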
CRFBP-R2 block: antagonists of CRF-BP/CRF-R2 complex, primary screen, cell-based, HEK293, calcium dye fluorescence, uHTS; CRF-induced calcium fluorescence; inhibition, % at 11.8 µM; 350,000 tested, 0.59% active;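 active means inhibition of the ligand-induced calcium signal above about 50% at the single tested concentration, limit read from the data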
CRFR2-BP ag: agonists of CRF-BP/CRF-R2 complex, primary screen, cell-based, HEK293, calcium dye fluorescence, uHTS; CRF-binding protein / CRF receptor 2 complex (human); activation, % at 13.2 µM; calcium dye fluorescence (FLIPR); percent of saturating CRF peptide response; 350,000 tested, 0.46% active;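 active means activation of at least 50%, plus an integration ratio under a set limit after plate pattern correction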;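 further: plate controls were neutral control wells without compound for no effect and CRF at EC100 for full effect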
An asterisk follows results filed as active; i = inactive; · = not tested or not shown.

SMILES	IDE act	RTF Ca sens inh	cardiac RTF act	IDE inh	CRFBP-R2 block	CRFR2-BP ag
Cc1cc[n+](-c2[nH]c(=O)sc2/C=N/N=C(\[O-])c2ccccc2)cc1C	0	-60	55*	·	-26	27
O=Cc1c(N2CCN(CCO)CC2)nc2ccccn2c1=O	5	-6	4	-3	-85	128*
CN1CCC(N(CCc2ccccc2)C(=O)CCC(=O)O)CC1	-2	-8	35*	3	-3	3
O=C(NC(Cc1ccccc1)c1nc2ccccc2[nH]1)c1ccc(Cl)c([N+](=O)[O-])c1 (centres undefined)	6	-9	-5	-5	76*	0
CC(=O)N1CCN(C(=O)c2cc(=O)c3ccccc3o2)CC1	1	-17	-4	-5	13	1
Cc1cc2nc3c(=O)n(C4CCCCC4)c(=O)[nH]c3nc2cc1N	-7	i	566*	·	-349	380
CC(NC(=O)c1c(F)cccc1Cl)c1ccc(-n2ccnc2)cc1 (centres undefined)	2	0	-4	5	-5	-1
COc1ccc(/C=C2\Oc3ccccc3C2=O)cc1	0	-13	5	6	-8	-2
Oc1[nH]c2ccccc2c1N=Nc1ccccn1	1	-2	-2	·	0	-1
CC(=O)NCCN=C(C)c1sc2ccccc2c1O	-1	-5	-4	8	18	-2
CCC(/C=C1\Oc2ccc(OC)cc2N1C)=C\c1sc2ccccc2[n+]1CCCS(=O)(=O)[O-]	-10	-11	77*	·	10	2
COC(=O)Cn1c(C)c(/C=C/c2cc[n+](C)cc2)c2ccccc21	-10	-80	64*	·	-6	39
C=CCN(CC(=O)NCc1ccccc1)C(=O)c1csnn1	1	-7	-3	-6	87*	4
Nc1ncc([N+](=O)[O-])cc1S(=O)(=O)c1ccccc1	·	·	·	-3	15	-3
Cc1cc(C)nc(NN2C(=O)/C(=C/c3ccccc3)SC2=S)n1	-10	-2	2	-3	-7	-1
CCN(Cc1ccncc1)C(=O)c1cccc(S(=O)(=O)N2CCCCC2)c1	2	-3	-1	0	5	0
CCOc1ccc(C(=O)NNC(=O)CCNC(=O)c2ccco2)cc1OC	1	-10	-3	2	97*	0
Cc1ccc2[nH]c3c(Cl)ncnc3c2c1	·	·	·	3	-7	0
CCOc1ccc(N(CC(=O)NC2CCC(C)CC2)S(=O)(=O)c2c(C)noc2C)cc1 (centres undefined)	7	-5	2	9	62*	1
Cc1ccc(S(=O)(=O)/N=C2/NC(=O)/C(=C/c3ccccc3)S2)cc1	-1	3	-2	-3	115*	-2
NS(=O)(=O)c1cc(Cl)c(NC(=O)COC(=O)c2ccccn2)c(Cl)c1	-1	-5	-3	-5	0	0
CC1=NNC(=O)/C1=C\c1cn(-c2ccccc2)nc1-c1cccs1	-4	-4	3	8	-57	80*
Nc1ccc(/C=C/C(=O)c2cccs2)cc1	-27	-15	8	11	-73	103*
Cc1ccc(CS(=O)(=O)c2ncc(Cl)c(C(=O)Nc3ccc(OC(F)F)cc3)n2)cc1	2	-4	-2	-2	54*	0
C[C@@H]1CN([C@H](C)CO)C(=O)c2cc(Br)cnc2O[C@H]1CN(C)Cc1cccnc1	·	·	·	·	31	-2
SMILES	IDE act	RTF Ca sens inh	cardiac RTF act	IDE inh	CRFBP-R2 block	CRFR2-BP ag
CNC[C@@H]1Oc2ccc(NS(=O)(=O)c3ccc(OC)cc3)cc2CC(=O)N([C@H](C)CO)C[C@@H]1C	22*	-5	1	2	2	0
Cc1cccnc1NC(=O)C(c1ccccc1)c1ccccc1	-3	-28	6	2	6	1
NC(=O)N/N=C/c1c(O)ccc2oc3c(c12)CCCC3	1	-4	0	3	-5	0
Nc1ccc(S(N)(=O)=O)cc1N	5	-9	30*	-4	-13	1
COc1cccc2c1C(=O)c1c(O)c3c(c(O)c1C2=O)C[C@@](O)(C(=O)CO)C[C@@H]3O[C@H]1C[C@H](N)[C@H](O)[C@H](C)O1	9	-245	209*	4	-80	93*
CC1(C)CCN2CCC(C)(C)c3c(O)ccc1c32	-15	-167	85*	11	-82	118*
COc1ccc(Cl)cc1NC(=O)CN1C(=O)CCS(=O)(=O)c2ccccc21	7	-6	6	·	1	-1
O=C(NCc1ccco1)c1cccc2c1C(=O)c1ccc(/C=C/c3ccccc3)cc1S2(=O)=O	-6	2	-2	8	-1	2
C[C@H]1CN([C@@H](C)CO)C(=O)Cc2cc(NS(C)(=O)=O)ccc2O[C@@H]1CN(C)Cc1ccc(Cl)c(Cl)c1	6	-11	2	4	55*	1
N#C/C(=C/c1ccc(-c2ccc(S(=O)(=O)N3CCOCC3)cc2)o1)C(=O)NC1CC1	4	0	6	·	2	1
Cc1c(CCO)sc[n+]1CC(=O)OCCC12CC3CC(CC(C3)C1)C2	-4	-1	1	9	5	0
CCn1cc(C2=NOC(C(=O)Nc3ccccc3C(=O)OC)C2)c(C)n1 (centres undefined)	7	-4	2	-2	52*	-5
COC(=O)Cn1cc(/C=C/c2cc[n+](C)cc2)c2ccccc21	-6	-117	86*	14	-61	51*
CCN1C(=O)c2ccc(C(=O)O)cc2C1=O	4	-3	3	8	-4	1
COc1cccc(N=Nc2c(N)[nH]n3c(=O)cc(-c4ccccc4)nc23)c1	5	-3	-4	1	21	-1
COc1cc(N2CCCC2)c(OC)cc1/C=C(/C#N)c1ccc(F)cc1	-7	-68	14	4	-37	27
Nc1cccc(CP(=O)(c2ccccc2)c2ccccc2)c1	2	-4	0	-3	11	-1
O=S(=O)(c1ccc(F)cc1)N1CCN(CC(O)COCC2CCCO2)CC1 (centres undefined)	5	0	5	·	9	0

Source: PubChem BioAssay
